Source: PubChem BioAssay (National Center for Advancing Translational Sciences (NCATS))
Only some compounds are listed: those with a hit (about 8% of all), similar ones and a draw of the others.
HCMV antiviral: human cytomegalovirus inhibition; activity change, negative = inhibition, % at 57.5 µM; HFF cells, HCMV-luciferase reporter, 72 h; hits give low values; 410,000 compounds, 4.5% hits; AID 1259415; in the data active means activity change below about -60%; inconclusive means no clear call, values can overlap the other calls; inactive means above about -39%
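Screen run at 2 compound doses on HFFs infected with reporter HCMV, MOI 1 PFU/cell. Luciferase activity from cell lysates at 72 h post infection gave inhibition relative to buffer-only and Salinomycin wells.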
SARS PLpro yeast: blocks SARS-CoV papain-like protease in a yeast assay; 330,000 compounds, 0.19% hits; S. cerevisiae expressing SARS-CoV PLpro, growth rescue; Potency, µM (series often up to 32.9 µM), actives largely listed as activators; calls by dose curve; further: nearly all actives have a fitted effect of over 55% in size
Marburg entry inh: Marburg virus entry inhibition; Marburg virus pseudotyped entry inhibition, cell reporter; Potency, µM (doses to about 37.8 µM), most hits filed as inhibitors; 300,000 compounds, 1.8% hits; calls by dose curve; tested in HEK293 cells
HCV inh: blocks hepatitis C virus | Huh7.5.1 HCVcc-Cre infection, luciferase reporter, 44 h | Potency, µM (series often up to 41.8 µM), usual class: inhibitors | 340,000 compounds, 3.4% hits | AID 651820; active means well fitted inhibition curve with a large enough effect; inconclusive means small, poorly fitted or top-dose-only effect, or another doubt; inactive means no such curve, though single readings can be large or run the other way
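Cells (1,000/well) were plated 4 h before compound, then infected with HCVcc-Cre virus (~0.5 moi). After 44 h further culture, infection was read as luciferase luminescence following a 15 min substrate incubation at room temperature.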
Lassa entry inh: blocks Lassa virus binding to or entry into cells; Lassa virus pseudotype entry inhibition, cell reporter; Potency, µM (titrated, usually from 37.9 µM), usual class: inhibitors; 300,000 compounds, 1.2% hits; AID 540256; calls by dose curve; tested in HEK293 cells; further: nearly all actives have a fitted effect of over 50% in size
FMDV inh: antivirals against foot and mouth disease virus | FMDV antiviral cell-based qHTS | Potency, µM (highest dose often 57.9 µM), hits mostly inhibitors | AID 1159524 | 410,000 compounds, 1.2% hits; calls by dose curve; tested in HEK293T cells; further: read-out not given here; nearly all actives have a fitted effect of over 45% in size
Large screens that a line does not name were inactive.

COc1cc(NC(=O)c2c(C)oc3c2C2=NCCN2C=N3)cc(OC)c1OC	none (no result: SARS PLpro yeast, Marburg entry inh, HCV inh)
O=C(CCN1N=C(c2ccccc2)CCC1=O)NC1CCCCC1	HCMV antiviral -76.7 (no result: SARS PLpro yeast, Marburg entry inh, HCV inh, Lassa entry inh)
COCCn1c(=S)[nH]c2cc(C(=O)N3CCc4ccccc43)ccc2c1=O	HCMV antiviral -70, Marburg entry inh inconclusive, HCV inh inconclusive, Lassa entry inh inconclusive, FMDV inh 7.9µM
O=C(c1cccc(S(=O)(=O)NCc2ccccc2)c1)N1CCN(c2ccccc2Cl)CC1	HCV inh 11µM (no result: SARS PLpro yeast, Lassa entry inh)
Cc1ccc(C)c(OCC(=O)OCC(=O)Nc2c(C)nn(-c3ccccc3)c2C)c1	none
COc1ccccc1Cc1c(-c2cccc(Br)c2)nc2ccc(C)cn12	none (no result: SARS PLpro yeast, Marburg entry inh, HCV inh, Lassa entry inh, FMDV inh)
CCCCCNC(=O)c1cc2c(=O)n3ccccc3nc2n1C	Lassa entry inh inconclusive (no result: SARS PLpro yeast, Marburg entry inh, HCV inh)
CCCc1cc(NCc2ccccn2)n2c(nc3ccccc32)c1C#N	HCV inh 13µM
CN(C(=O)CN1CCN(c2cc(-c3ccc(-c4ccccc4)cc3)ncn2)CC1)c1ccccc1	HCMV antiviral -67, FMDV inh 22µM (no result: SARS PLpro yeast, Marburg entry inh, HCV inh, Lassa entry inh)
Cc1ccc(-c2c(C(=O)N3CCN(c4cccc(C)c4)C(C)C3)oc(=O)c3ccccc23)cc1 (stereo unspecified)	HCMV antiviral -70, Marburg entry inh inconclusive, Lassa entry inh inconclusive, FMDV inh inconclusive (no result: SARS PLpro yeast, HCV inh)
O=C(Nc1ccccc1)N1CCCC2(CCN(C(=O)c3ccco3)CC2)C1	none (no result: HCMV antiviral, SARS PLpro yeast, Marburg entry inh, HCV inh, Lassa entry inh)
CCOc1cc2nc(-c3ccc(OC)c(OC)c3)nc(N3CCOCC3)c2cc1OC	Marburg entry inh 2.5µM, HCV inh inconclusive, Lassa entry inh inconclusive, FMDV inh inconclusive
N#Cc1ccccc1OCC(=O)Nc1ccc(S(=O)(=O)N2CCOCC2)cc1	none
CC(=O)c1ccc(NC(=O)C(C)Oc2ccc(N(C)S(=O)(=O)c3ccc(C)cc3)cc2)cc1 (stereo unspecified)	HCV inh 13µM (no result: Marburg entry inh, Lassa entry inh)
COc1ccc(/C=C/C(=O)Nc2cccc(F)c2)cc1S(=O)(=O)N1CCOCC1	HCMV antiviral inconclusive, Marburg entry inh inconclusive, HCV inh 10µM, Lassa entry inh 5.62µM, FMDV inh 35.5µM
COc1ccc(NC(=O)C2(C)Cc3c(-c4cccc(NC(C)=O)c4)ccnc3O2)cn1 (stereo unspecified)	HCMV antiviral -72 (no result: SARS PLpro yeast, Marburg entry inh, HCV inh, Lassa entry inh)
COc1ccc(NS(=O)(=O)c2cc(OC)ccc2OC)cc1	none (no result: SARS PLpro yeast)
Cc1cccc(N2CCN(C(=O)c3ccc(Cl)c(S(=O)(=O)NCc4ccco4)c3)CC2)c1C	Marburg entry inh inconclusive, HCV inh 10µM, FMDV inh inconclusive
Cc1ccccc1OCC(=O)Nc1ccc(NC(=O)c2ccco2)cc1	HCMV antiviral -80, HCV inh inconclusive, Lassa entry inh inconclusive
CC(C)C(=O)NCC1CCC2(CCN(Cc3ccc(-c4ccccc4Cl)o3)CC2)O1 (stereo unspecified)	none (no result: HCMV antiviral, SARS PLpro yeast, Marburg entry inh, HCV inh, Lassa entry inh)
COc1ccc(CCn2c(=N)c(C(=O)NCC3CCCO3)cc3c(=O)n4ccccc4nc32)cc1OC (stereo unspecified)	HCMV antiviral -110 (no result: Marburg entry inh, Lassa entry inh)
CC(Sc1ncn[nH]1)C(=O)Nc1cc(C(F)(F)F)ccc1Cl (stereo unspecified)	HCV inh inconclusive (no result: Marburg entry inh, Lassa entry inh)
CC(C)CN(C)Cc1c(C(=O)N2CCc3ccccc3C2)nc2ccc(Cl)cn12	Marburg entry inh 11µM, HCV inh inconclusive
COc1ccc(NC(=O)c2ccco2)cc1NC(=O)COc1cc(C)ccc1C(C)C	HCMV antiviral -79, FMDV inh inconclusive (no result: SARS PLpro yeast, HCV inh)
CCc1ccc2oc(C(=O)Nc3cccc(C(F)(F)F)c3)cc(=O)c2c1	none (no result: SARS PLpro yeast, HCV inh)
CCc1cc(=O)oc2cc(C)cc(OC(C)C(=O)NCCCn3ccnc3)c12 (stereo unspecified)	none
CCOC(=O)CN1C(=O)[C@@]2(CC(C)=CC[C@@H](COc3ccccc3)O2)c2ccccc21	Lassa entry inh inconclusive (no result: HCMV antiviral, SARS PLpro yeast, HCV inh, FMDV inh)
Cc1ccc(CNC(=O)C(=O)NCC(c2ccc3c(c2)OCO3)N2CCOCC2)cc1 (stereo unspecified)	none (no result: SARS PLpro yeast, Marburg entry inh, HCV inh)
COc1cccc(NC(=O)COc2cc(O)c3c(c2)OC(C)(C)CC3=O)c1	none (no result: Marburg entry inh, Lassa entry inh)
O=C(O)c1cc2c(N3CCC(Cc4ccccc4)CC3)ncnc2s1	none
Cc1ccc(S(=O)(=O)n2nc(-n3c(C)ccc3C)c3c(F)cccc32)c2ccccc12	Marburg entry inh 11.2µM
CCCc1ccc(C(C)NC(=S)NCc2ccc(F)cc2)cc1 (stereo unspecified)	Marburg entry inh inconclusive, Lassa entry inh inconclusive, FMDV inh inconclusive
O=C(Nc1nc(-c2ccccc2)c(-c2ccccc2)s1)c1ccc(S(=O)(=O)N(CCCl)CCCl)cc1	Marburg entry inh inconclusive, Lassa entry inh 5µM
O=C(CSc1nccn1Cc1ccccc1)Nc1ccc2c(c1)OCCO2	none (no result: SARS PLpro yeast, Marburg entry inh, HCV inh)
CCN(CCCNC(=O)c1cc2cc3ccc(OC)cc3nc2s1)c1cccc(C)c1	HCMV antiviral -68 (no result: SARS PLpro yeast, HCV inh)
COc1ccc(/C=N/Nc2nc(C)cc(-c3ccccc3)n2)c(OC)c1	HCV inh inconclusive
CSc1cc(/C=N/O)c(SC)s1	Marburg entry inh inconclusive, HCV inh 10µM
COC(=O)[C@H]1[C@@H](c2cccc(C(F)(F)F)c2)NC(=O)N(Cc2ccccc2)[C@@H]1C	none (no result: HCMV antiviral, SARS PLpro yeast, HCV inh, Lassa entry inh, FMDV inh)
CCC(=O)NCc1c(Cl)cccc1-n1cccc1	none
Cc1nn(CCC(=O)NC(C)C)c(=O)c2nn(-c3ccccc3)c(C)c12	none (no result: SARS PLpro yeast, Marburg entry inh, HCV inh)
Cc1cccc(C)c1NC(=O)COc1ccccc1C(=O)Nc1ccc(Br)cn1	HCMV antiviral -65, Marburg entry inh inconclusive
C[C@@H]1CN(C2CCN(S(=O)(=O)c3ccc4ccccc4c3)CC2)C[C@H](C)O1	none (no result: HCMV antiviral, SARS PLpro yeast, HCV inh, Lassa entry inh, FMDV inh)
Cc1ccc2occ(CC(=O)Nc3ccc(S(=O)(=O)N4CCC(C)CC4)cc3)c2c1	none (no result: SARS PLpro yeast, HCV inh)
O=C(NC(=S)Nc1ccccc1N1CCN(C(=O)c2ccccc2)CC1)c1cccs1	none (no result: Marburg entry inh, Lassa entry inh)
CCNC(=O)C1(C)CCCN(C(=O)COc2ccc(Cl)cc2Cl)C1 (stereo unspecified)	none (no result: SARS PLpro yeast, Marburg entry inh, HCV inh, Lassa entry inh, FMDV inh)
Cc1noc(C)c1CCC(=O)Nc1cc(C(=O)O)ccc1Cl	none (no result: SARS PLpro yeast, Marburg entry inh, HCV inh, Lassa entry inh)
O=C(NCCCN1CCOCC1)c1ccc(Cl)c(S(=O)(=O)N2CCCCCC2)c1	HCMV antiviral -81, Marburg entry inh inconclusive, HCV inh inconclusive
COc1ccc(-n2c(=S)[nH]c3cc(C(=O)Nc4ccc(F)cc4)ccc3c2=O)c(OC)c1	HCMV antiviral -70, Marburg entry inh inconclusive, HCV inh inconclusive, Lassa entry inh inconclusive, FMDV inh inconclusive
CCCNC(=O)OC[C@H]1O[C@H](CCON=CC[C@@H]2C=C[C@H](OC(C)=O)[C@@H](COC(C)=O)O2)C=C[C@H]1Oc1ccc(OC)cc1	none (no result: HCMV antiviral, SARS PLpro yeast, HCV inh, FMDV inh)
COc1cccc2sc(N3CCN(C(=O)c4ccc([N+](=O)[O-])o4)CC3)nc12	HCV inh 7.94µM, Lassa entry inh inconclusive, FMDV inh inconclusive (no result: HCMV antiviral)
